This passage reports growth results from PubChem BioAssay (NCI).

Test systems include NCI-H23 lung; NCI-H226 lung; NCI-H322M lung; HOP-62 NSCLC; NCI-H460 lung; HOP-92 NSCLC; NCI-H522 lung; A549/ATCC NSCLC; 786-0 renal; DU-145 prostate; K-562 leukemia; MALME-3M melanoma; MDA-MB-231 breast; RXF 393 renal; SF-268 CNS; SF-295 CNS; SF-539 CNS; UACC-257 melanoma; M14 melanoma.
Common to all, as to test: NCI-60 one-dose screen, 48 h (100 = growth as untreated, 0 = no growth, -100 = all killed)
Holding throughout (conditions): 10 µM unless noted

This is part of a sample that, as a whole, favours compounds with a hit. Of some 83,000 tested, about 20% had one in any assay.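 Cells were grown in 96-well plates and exposed to the test compound at a single concentration for 48 hours; results are reported as percent growth, with values below 10 considered active.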 Values without a mark were called inactive. Active and inactive are the calls of the source.

Consider `C=CCN1C(=O)[C@]2(SC1=S)[C@H](c1cccc(Cl)c1)CN(C)[C@]21C(=O)NC2C=CC(Cl)=C[C@H]21` (some centres undefined), for which the growth with NCI-H23 lung is 45.7%; in the assay with NCI-H226 lung, 43.4%; in the assay with NCI-H322M lung it was 87.2%; in the assay on HOP-62 NSCLC it was 63.9%; with NCI-H460 lung, 55.3%; with HOP-92 NSCLC it was -6.48% (active). Further, the growth was 41.3% in the assay with NCI-H522 lung; 41.9% in the assay with A549/ATCC NSCLC; 24.8% in the assay with 786-0 renal; 48.8% with DU-145 prostate; 22.9% with K-562 leukemia; 35.7% in the assay on MALME-3M melanoma. The growth in the assay with MDA-MB-231 breast is 26.8%; in the assay on RXF 393 renal, 35.4%; in the assay on SF-268 CNS it was 52.9%; with SF-295 CNS, 32.1%; in the assay on SF-539 CNS, 81.1%; with UACC-257 melanoma it was 26.5%. Also, the growth in the assay on M14 melanoma is 29.9%.

With `COc1ccc(OC)c(C(=O)Nc2cccc(-c3cc(=O)c4ccccc4o3)c2)c1`, the growth is 92.8% with NCI-H23 lung; 92.4% in the assay on NCI-H226 lung; 86.9% in the assay on NCI-H322M lung; 89.1% in the assay with HOP-62 NSCLC; 90% with NCI-H460 lung; 93.7% in the assay with HOP-92 NSCLC. For the same compound, the growth in the assay on NCI-H522 lung is 68.1%; with A549/ATCC NSCLC it was 88.8%; with 786-0 renal it was 92.6%; with DU-145 prostate, 88.1%; in the assay on K-562 leukemia it was 90.1%; in the assay on MALME-3M melanoma, 83.3%. In addition, the growth is 83.4% in the assay with MDA-MB-231 breast; 74.2% in the assay on SF-268 CNS; 88.6% in the assay on SF-295 CNS; 84.4% with SF-539 CNS; 100% with UACC-257 melanoma.

As to `CCN(CC)c1ccc(Nc2ccc(CC(=O)c3ccccc3)cc2)cc1`, the growth is 81.1% with NCI-H23 lung; 97.4% with NCI-H226 lung; 90.7% in the assay with NCI-H322M lung; 94.6% in the assay on HOP-62 NSCLC; 96.3% with NCI-H460 lung; 77.5% with HOP-92 NSCLC. Also, the growth is 47% with NCI-H522 lung; 91.4% in the assay on A549/ATCC NSCLC; 88.3% in the assay with 786-0 renal; 98.1% in the assay with DU-145 prostate; 82.3% in the assay with K-562 leukemia; 106% in the assay with MALME-3M melanoma. For the same compound, the growth in the assay on MDA-MB-231 breast is 75.7%; with RXF 393 renal it was 89.2%; with SF-268 CNS, 87%; in the assay with SF-295 CNS, 97.8%; in the assay with SF-539 CNS, 89.4%; in the assay with UACC-257 melanoma, 93.7%. The growth in the assay on M14 melanoma was 87.6%.

For the compound `O=C1CSC(c2ccccc2Cl)N1c1nnc(Cn2cnnc2)o1` (centres undefined), the growth with NCI-H23 lung is 51.7%; in the assay on NCI-H226 lung it was 78.8%; in the assay on NCI-H322M lung, 87.1%; in the assay on HOP-62 NSCLC, 37.3%; in the assay on NCI-H460 lung, 34.2%; in the assay with HOP-92 NSCLC, 43%. Further, the growth in the assay on NCI-H522 lung is 101%; in the assay on A549/ATCC NSCLC, 58%; in the assay with 786-0 renal, 41.9%; in the assay on DU-145 prostate it was 104%; with K-562 leukemia it was 8.59% (active); in the assay with MALME-3M melanoma it was 28.9%. In addition, the growth is 68.6% with MDA-MB-231 breast, 94.7% in the assay on SF-268 CNS, -32.6% (active) in the assay with SF-295 CNS and 39.7% in the assay on SF-539 CNS.

`CC(C)c1ccc(C(=O)OC(=O)c2ccc(C(C)C)cc2)cc1`: the growth with NCI-H23 lung was 86.4%; in the assay with NCI-H226 lung, 97.9%; in the assay on NCI-H322M lung, 88.8%; in the assay on HOP-62 NSCLC, 86.2%; with NCI-H460 lung, 96.3%; in the assay on HOP-92 NSCLC it was 87.8%. Moreover, the growth in the assay with NCI-H522 lung was 85.3%; with A549/ATCC NSCLC, 103%; in the assay with 786-0 renal, 95.8%; in the assay on DU-145 prostate, 119%; in the assay with K-562 leukemia it was 74.7%; in the assay on MALME-3M melanoma, 86.3%. Also, the growth in the assay on MDA-MB-231 breast is 116%; with RXF 393 renal, 98.5%; in the assay on SF-268 CNS, 103%; with SF-295 CNS, 98.9%; with SF-539 CNS, 108%; in the assay on UACC-257 melanoma, 105%. In the assay on M14 melanoma, the growth was 94.5%.

In the case of `C/C(=N\NC(=O)Cn1c(-c2ccc(S(C)(=O)=O)cc2)nc2cc(Cl)ccc21)c1ccc(Cl)cc1`, the growth is 83% in the assay on NCI-H23 lung; 79% with NCI-H226 lung; 86% in the assay on NCI-H322M lung; 80.9% with HOP-62 NSCLC; 82.8% in the assay with NCI-H460 lung; 86.2% in the assay on HOP-92 NSCLC. Besides, the growth with NCI-H522 lung is 74.9%; in the assay with A549/ATCC NSCLC, 66.7%; in the assay with 786-0 renal, 92.1%; in the assay on DU-145 prostate, 90%; in the assay on K-562 leukemia, 62.9%; in the assay on MALME-3M melanoma, 90.3%. Also, the growth with MDA-MB-231 breast was 73.4%; with RXF 393 renal it was 79.3%; with SF-268 CNS, 72.4%; in the assay on SF-295 CNS, 81.1%; in the assay on SF-539 CNS, 83.1%; in the assay with UACC-257 melanoma, 79.2%. In addition, in the assay with M14 melanoma, the growth is 81%.

`CC(C)OCCCNCC(=O)Nc1ccc(S(=O)(=O)c2ccc(NC(=O)CNCCCOC(C)C)cc2)cc1`: the growth with NCI-H23 lung is 101%; in the assay on NCI-H226 lung it was 104%; in the assay with NCI-H322M lung, 118%; with HOP-62 NSCLC, 85.9%; in the assay with NCI-H460 lung, 94.9%; in the assay with HOP-92 NSCLC, 50.2%. Besides, the growth in the assay with NCI-H522 lung is 93.3%; in the assay on A549/ATCC NSCLC it was 106%; in the assay on 786-0 renal it was 93.5%; with DU-145 prostate, 113%; in the assay on K-562 leukemia, 36.8%; in the assay with MALME-3M melanoma it was 99.7%. Moreover, the growth in the assay with MDA-MB-231 breast is 50.9%; in the assay with RXF 393 renal it was 92.8%; with SF-268 CNS, 106%; in the assay on SF-539 CNS it was 79.4%; with UACC-257 melanoma, 106%; in the assay with M14 melanoma, 100%.

`Cc1nc(Nc2cccc(NC(=O)Nc3ccc(Cl)cc3)c2)c2ccccc2n1`: the growth in the assay with NCI-H23 lung is 96%; in the assay on NCI-H226 lung, 90.4%; with NCI-H322M lung it was 89.7%; in the assay with HOP-62 NSCLC it was 107%; in the assay with NCI-H460 lung, 70.5%; in the assay on HOP-92 NSCLC, 90.7%. Also, the growth was 68.6% in the assay on NCI-H522 lung; 91.6% in the assay on A549/ATCC NSCLC; 96.1% in the assay with 786-0 renal; 91.7% in the assay on DU-145 prostate; 67.6% with K-562 leukemia; 87.3% in the assay on MALME-3M melanoma. Also, the growth was 86.4% in the assay with MDA-MB-231 breast; 102% with SF-268 CNS; 88.2% with SF-295 CNS; 94.6% with SF-539 CNS; 101% in the assay on UACC-257 melanoma.
